Values joined by “and” are separate entries in the source; they are usually repeats but may differ in a detail not shown here. Equal values may be shown once. Results filed as inconclusive are left out. Active and inactive are the calls of the source. Unless noted, the call rests on the fitted dose curve; in most records, active means well fitted curve in the direction sought with a large enough effect; inconclusive means small, poorly fitted or top-dose-only effect, or another doubt; inactive means no such curve, though single readings can be large; an effect the other way counts as inactive or inconclusive.
How the values were obtained:
[1] = target: Parathyroid hormone/parathyroid hormone-related peptide receptor (Homo sapiens) (UniProt Q03431); assay: qHTS for PTHR1 Agonists: Optimization Screen against the NCGC LOPAC library (AID 1347079);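 further: GloSensor cAMP luminescence in HEK-293 GP2 cells expressing human PTHR1 with IBMX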
In short: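 Signal increase flags agonism. GP2 cells, derived from HEK-293, express human PTHR1 and a GloSensor cAMP construct.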

[2] = qHTS for Inhibitors of the Functional Ribonucleoprotein Complex (vRNP) of Lassa (LASV) Arenavirus: LASV Primary Screen - GLuc reporter signal (AID 1347082; calls by dose curve; tested in HEK293 reporter line; further: series mostly up to about 57 µM; nearly all actives have a fitted effect of over 60% in size)
[3] = qHTS for Inhibitors of the Functional Ribonucleoprotein Complex (vRNP) of Lassa (LASV) Arenavirus: Viability assay - alamar blue signal for LASV Primary Screen (AID 1347083; calls by dose curve; tested in HEK293 reporter line; further: nearly all actives have a fitted effect of over 80% in size; further: potency means the concentration at half of the fitted maximal effect)
[4] = qHTS for Inhibitors of the Functional Ribonucleoprotein Complex (vRNP) of Lymphocytic Choriomeningitis Arenaviruses (LCMV): Viability assay - alamar blue signal for LCMV Primary Screen (AID 1347085; calls by dose curve; tested in HEK293 reporter line; further: nearly all actives have a fitted effect of over 80% in size; further: potency means the concentration at half of the fitted maximal effect)
[5] = target: Nucleoprotein (Lymphocytic choriomeningitis virus (strain Armstrong)) (UniProt P09992); assay: qHTS for Inhibitors of the Functional Ribonucleoprotein Complex (vRNP) of Lymphocytic Choriomeningitis Arenaviruses (LCMV): LCMV Primary Screen - GLuc reporter signal (AID 1347086; calls by dose curve; further: series mostly up to about 57 µM; nearly all actives have a fitted effect of over 70% in size)
[6] = qHTS of pediatric cancer cell lines to identify multiple opportunities for drug repurposing: Primary screen for TC32 cells (AID 1347089); further: nearly all actives have a fitted effect of over 60% in size
In short: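 A viability screen of TC32 cells was run over 48 h, with primary MIPE doses spanning 0.78 nM–46 µM and NPC doses 0.59 nM–46 µM. ATP luminescence (CellTiter-Glo) served as the read-out.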

[7] = qHTS of pediatric cancer cell lines to identify multiple opportunities for drug repurposing: Primary screen for SJ-GBM2 cells (AID 1347091); further: potency means the concentration at half of the fitted maximal effect
In short: (§1)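 Eight- or eleven-point concentration series, 48 h treatment at 37 degrees C in growth media; readout CellTiter-Glo luminescence. Potency and efficacy were taken from the concentration-response curves.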

[8] = qHTS of pediatric cancer cell lines to identify multiple opportunities for drug repurposing: Primary screen for A673 cells (AID 1347092); further: nearly all actives have a fitted effect of over 45% in size
In short: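 Titration-based qHTS on A673 cells: MIPE compounds spanned 11 points (0.78 nM to 46 µM final), NPC compounds 8 points (0.59 nM to 46 µM final). Viability after 48 h was measured by ATP luminescence.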

[9] = qHTS of pediatric cancer cell lines to identify multiple opportunities for drug repurposing: Primary screen for SK-N-MC cells (AID 1347093); further: potency means the concentration at half of the fitted maximal effect
In short: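 Metabolically active cells were quantified by ATP-dependent luminescence (CellTiter-Glo, 15 min at room temperature) following 48 h treatment. Cells had been plated at 500-1,000 per well and settled for 5 h beforehand.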

[10] = qHTS of pediatric cancer cell lines to identify multiple opportunities for drug repurposing: Primary screen for DAOY cells (AID 1347090); further: series mostly up to about 46 µM; nearly all actives have a fitted effect of over 55% in size
In short: as §1

Measured: Potency

Parathyroid hormone/parathyroid hormone-related peptide receptor (Homo sapiens), sequence (Q03431 whole entry, looked up): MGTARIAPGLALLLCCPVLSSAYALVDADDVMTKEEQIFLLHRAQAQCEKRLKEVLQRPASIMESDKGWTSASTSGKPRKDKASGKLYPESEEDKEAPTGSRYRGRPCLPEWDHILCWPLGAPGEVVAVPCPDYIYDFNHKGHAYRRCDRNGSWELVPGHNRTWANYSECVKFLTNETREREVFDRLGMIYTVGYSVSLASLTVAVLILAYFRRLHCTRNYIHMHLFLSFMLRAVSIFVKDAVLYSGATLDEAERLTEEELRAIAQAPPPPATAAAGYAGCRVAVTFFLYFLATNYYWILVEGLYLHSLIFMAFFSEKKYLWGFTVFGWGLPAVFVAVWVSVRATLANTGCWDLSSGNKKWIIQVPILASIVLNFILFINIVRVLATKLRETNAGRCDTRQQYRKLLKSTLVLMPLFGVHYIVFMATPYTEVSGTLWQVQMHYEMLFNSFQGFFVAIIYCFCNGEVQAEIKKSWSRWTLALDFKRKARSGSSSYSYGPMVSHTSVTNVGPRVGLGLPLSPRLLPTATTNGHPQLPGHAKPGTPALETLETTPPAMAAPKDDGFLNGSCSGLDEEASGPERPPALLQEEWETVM
Nucleoprotein (Lymphocytic choriomeningitis virus (strain Armstrong)), sequence (P09992 whole entry, looked up): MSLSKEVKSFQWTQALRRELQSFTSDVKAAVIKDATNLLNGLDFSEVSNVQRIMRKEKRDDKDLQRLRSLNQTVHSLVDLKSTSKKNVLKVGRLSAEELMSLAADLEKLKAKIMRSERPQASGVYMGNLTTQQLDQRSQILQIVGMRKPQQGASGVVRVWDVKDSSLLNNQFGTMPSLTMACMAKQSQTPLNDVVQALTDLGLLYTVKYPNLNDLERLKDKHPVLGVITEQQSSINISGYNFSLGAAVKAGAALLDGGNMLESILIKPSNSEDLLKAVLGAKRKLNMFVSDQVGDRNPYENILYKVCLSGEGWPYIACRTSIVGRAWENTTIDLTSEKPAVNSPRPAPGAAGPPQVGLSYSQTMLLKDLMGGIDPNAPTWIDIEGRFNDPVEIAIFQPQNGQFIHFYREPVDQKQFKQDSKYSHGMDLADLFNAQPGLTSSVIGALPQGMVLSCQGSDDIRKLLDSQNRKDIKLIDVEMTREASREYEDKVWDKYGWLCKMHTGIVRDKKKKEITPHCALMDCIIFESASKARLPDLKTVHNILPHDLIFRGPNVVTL

Cc1ncsc1CCCl
not listed: [10]
inactive: all other assays above

O=C(O)c1ccccc1-c1ccc(C(F)(F)F)cc1
inactive: [2] | [3]

CCCOc1ccc2c(c1)CC[C@@H]1[C@@H]2CC[C@]2(C)C(OC)CC[C@@H]12 (stereo partly drawn)
inactive: [2] | [3] | [4] | [5]

CCOc1ccc2nc3cc(N)ccc3c(N)c2c1
inactive: [2]

N=C(N)N
inactive: [2] | [3] | [4] | [5]

O=c1[nH]c(=O)n([C@H]2C[C@H](O)[C@@H](CO)O2)cc1F
inactive: [2]

CO[C@H]1C[C@@H]2CC[C@@H](C)[C@@](O)(O2)C(=O)C(=O)N2CCCC[C@@H]2C(=O)O[C@H]([C@@H](C)C[C@@H]2CC[C@H](O)[C@H](OC)C2)CC(=O)[C@H](C)C=C(C)[C@@H](O)[C@@H](OC)C(=O)[C@H](C)C[C@H](C)C=CC=CC=C1C
inactive: [2]
active: [3] 0.0027 µM | [4] 0.0122 µM

CC(C)c1cccc(C(C)C)c1O
not listed: [6] | [10]
inactive: all other assays above

COc1ccc2c(c1OC)C(=O)O[C@H]2[C@@H]1c2cc3c(cc2CCN1C)OCO3
not listed: [10]
inactive: all other assays above

CCC1(c2ccc(N)cc2)CCC(=O)NC1=O (stereo not drawn)
inactive: all assays above

Nc1nc(Cl)nc2c1ncn2[C@@H]1O[C@H](CO)[C@@H](O)[C@@H]1F
inactive: [2]

Nc1nc2[nH]cc(CCc3ccc(C(=O)N[C@@H](CCC(=O)O)C(=O)O)cc3)c2c(=O)[nH]1
inactive: [2] | [3]

O=P1(N(CCCl)CCCl)NCCCO1 (stereo not drawn)
inactive: all assays above

Cc1nc2ccc(CN(C)c3ccc(C(=O)N[C@@H](CCC(=O)O)C(=O)O)s3)cc2c(=O)[nH]1
inactive: [2]

CC(C)(S)[C@@H](N)C(=O)O
inactive: [2] | [3] | [4]

Cc1ncc([N+](=O)[O-])n1CC(C)O (stereo not drawn)
inactive: [2] | [3] | [4]

NC(=O)c1cnccn1
inactive: [2] | [3] | [4]

CC(=O)NC[C@H]1CN(c2ccc(N3CCOCC3)c(F)c2)C(=O)O1
inactive: [2] | [3] | [4]

CN1C(=O)CCS(=O)(=O)C1c1ccc(Cl)cc1 (stereo not drawn)
inactive: all assays above

C=C(C)[C@H]1CN[C@H](C(=O)O)[C@H]1CC(=O)O
inactive: all assays above

CCCCC(CC)CNC(=O)CC(C)OC(=O)CCC(=O)O (stereo not drawn)
inactive: [2] | [3] | [4] | [5]

CC(C)(C)NCC(O)c1ccccc1Cl (stereo not drawn)
not listed: [10]
inactive: all other assays above

CCCCC/C=C\C/C=C\C/C=C\C/C=C\CCCC(=O)NCC(=O)O
not listed: [6] | [9] | [10]
inactive: all other assays above

O=C(O)CCCc1ccc(N(CCCl)CCCl)cc1
active: [7] 13.2 µM | [9] 20.9 µM
not listed: [6] | [10]
inactive: all other assays above

CC(C(=O)O)c1ccc2c(c1)CC(=O)c1ccccc1S2 (stereo not drawn)
inactive: [2] | [3]

Cc1onc(-c2ccccc2)c1C(=O)N[C@@H]1C(=O)N2[C@@H](C(=O)O)C(C)(C)S[C@@H]12
inactive: [2] | [3]

COc1ccc(O)cc1
inactive: [2] | [3] | [4] | [5]

Nc1nc2ccc(OC(F)(F)F)cc2s1
inactive: [2]

COc1ccnc(CS(=O)c2nc3ccc(OC(F)F)cc3[nH]2)c1OC (stereo not drawn)
inactive: [2] | [3] | [4] | [5]

O=c1[nH]oc2c1CCNC2
not listed: [10]
inactive: all other assays above

S=c1nc[nH]c2nc[nH]c12
inactive: [2]
active: [3] 6.11 µM

CC(NC(C)(C)C)C(=O)c1cccc(Cl)c1 (stereo not drawn)
active: [9] 1.1 nM and 29.6 µM
not listed: [10]
inactive: all other assays above

O=C(CCCN1CCC2(CC1)C(=O)NCN2c1ccccc1)c1ccc(F)cc1
not listed: [7]
inactive: all other assays above

CC(C)(C)C1CCC(CC2=C(O)c3ccccc3C(=O)C2=O)CC1 (stereo not drawn)
inactive: [2] | [3] | [4]

CC(C)N(CCC(C(N)=O)(c1ccccc1)c1ccccn1)C(C)C (stereo not drawn)
not listed: [6]
inactive: all other assays above

NCCc1ccc(O)cc1
inactive: all assays above

O=C(N[C@H](CO)[C@H](O)c1ccc([N+](=O)[O-])cc1)C(Cl)Cl
inactive: [2] | [3] | [4] | [5]

COCCCOc1ccnc(CS(=O)c2nc3ccccc3[nH]2)c1C (stereo not drawn)
inactive: [2] | [3]

O=C(O)CNC(=O)c1ccccc1
inactive: [2] | [3] | [4] | [5]

CC(=O)Nc1ccccc1
inactive: [2] | [3] | [4] | [5]

CC(C)C[C@H]1C(=O)N2CCC[C@H]2[C@]2(O)O[C@](NC(=O)[C@@H]3C=C4c5cccc6[nH]c(Br)c(c56)C[C@H]4N(C)C3)(C(C)C)C(=O)N12
inactive: [2] | [3] | [4] | [5]

CC(=O)NC(=O)c1ccccc1O
inactive: [2] | [3] | [4] | [5]

Cc1ccc(C(=O)c2ccc(CC(=O)O)n2C)cc1
inactive: [2] | [3] | [4] | [5]

CCOC(=O)c1ccc(O)c(O)c1
inactive: [2] | [3] | [4] | [5]

CN/C(=C\[N+](=O)[O-])NCCSCc1csc(CN(C)C)n1
inactive: [2] | [3] | [4] | [5]

NC(Cc1ccc(Cl)cc1)C(=O)O (stereo not drawn)
inactive: [2] | [3] | [4] | [5]

NC(=O)CC[C@@H]1NC(=O)[C@H](Cc2ccccc2)NC(=O)[C@H](Cc2ccc(O)cc2)NC(=O)CCSSC[C@@H](C(=O)N2CCC[C@H]2C(=O)N[C@@H](CCCN=C(N)N)C(=O)NCC(N)=O)NC(=O)[C@H](CC(N)=O)NC1=O
inactive: [2] | [3] | [4] | [5]

CC(C(=O)O)c1ccc(C(=O)c2ccccc2)s1 (stereo not drawn)
inactive: [2] | [3] | [4] | [5]

COc1ccc(C2C(=O)c3ccccc3C2=O)cc1
inactive: [2] | [3] | [4] | [5]

O=C(CN1CCNCC1)NC1CCCCC1
inactive: [2] | [3] | [4] | [5]

Cc1cc(=O)n(-c2ccccc2)n1C
inactive: [2] | [3] | [4] | [5]

O=C(O)CCc1nc2ccccc2[nH]1
inactive: [2] | [3] | [4] | [5]

O=C(Cn1ccnc1[N+](=O)[O-])NCc1ccccc1
inactive: [2] | [3] | [4] | [5]

CC1(C)O[C@@H]2C[C@H]3[C@@H]4CCC5=CC(=O)C=C[C@]5(C)[C@@]4(F)[C@@H](O)C[C@]3(C)[C@]2(C(=O)CO)O1
inactive: [2] | [3] | [4] | [5]

O=C(O)c1cc(=O)c2ccccc2o1
inactive: [2] | [3] | [4] | [5]

Clc1ccc2c(c1)Nc1ccccc1S2
inactive: [2] | [3] | [4] | [5]

Nc1ccc(S(=O)(=O)Nc2ccc(Cl)nn2)cc1
inactive: [2] | [3] | [4] | [5]

NC(=O)n1c(O)c(C(=O)c2cccs2)c2cc(Cl)ccc21
inactive: [2] | [3] | [4] | [5]

CC(O)CCCCn1c(=O)c2c(ncn2C)n(C)c1=O (stereo not drawn)
inactive: [2] | [3] | [4] | [5]

O=C(CCOCCOCCOCCOCCC(=O)Nc1c(I)cc(I)c(C(=O)O)c1I)Nc1c(I)cc(I)c(C(=O)O)c1I
inactive: [2] | [3] | [4] | [5]

CC(=O)[C@H]1CC[C@H]2[C@@H]3C=CC4=CC(=O)CC[C@@]4(C)[C@@H]3CC[C@]12C
inactive: [2] | [3] | [4] | [5]

COC(=O)c1cc(Cl)c(NC(C)=O)cc1OC
inactive: [2] | [3] | [4] | [5]

CCCCN(CCCC)CCCOC(=O)c1ccc(N)cc1
inactive: [2] | [3] | [4] | [5]

Cc1cc(CCCOc2c(C)cc(-c3noc(C(F)(F)F)n3)cc2C)on1
inactive: [2] | [3] | [4] | [5]

CCN(CC)C(=O)c1ccc(O)c(OC)c1
inactive: [2] | [3] | [4] | [5]

CC(=O)[C@@]1(O)CC[C@H]2[C@@H]3C[C@H](C)C4=CC(=O)C=C[C@]4(C)[C@@]3(F)[C@@H](O)C[C@@]21C
inactive: [2] | [3] | [4] | [5]

CC(C)(Oc1ccc(Cl)cc1)C(=O)O
inactive: [2] | [3] | [4] | [5]

CN1N=C(C(N)=O)CCC1=O
inactive: [2] | [3] | [4] | [5]

CC[C@H](C)C(=O)O[C@H]1C[C@H](O)C=C2C=C[C@H](C)[C@H](CC[C@@H](O)C[C@@H](O)CC(=O)O)[C@H]21
inactive: [2] | [3] | [4] | [5]

CC(=O)c1ccc(O)c(C(N)=O)c1
inactive: [2] | [3] | [4] | [5]

— PubChem BioAssay (NCATS)
